Source: PubChem BioAssay
LmPK inh: qHTS Assay for Inhibitors of Leishmania Mexicana Pyruvate Kinase (LmPK). hit rate 0.37% among 290,000. purified LmPK, Kinase-Glo ATP luminescence, 1 h. Potency, µM (series often up to 57.5 µM), hits mostly inhibitors. Q27686
Target sequence (Q27686 whole entry, looked up): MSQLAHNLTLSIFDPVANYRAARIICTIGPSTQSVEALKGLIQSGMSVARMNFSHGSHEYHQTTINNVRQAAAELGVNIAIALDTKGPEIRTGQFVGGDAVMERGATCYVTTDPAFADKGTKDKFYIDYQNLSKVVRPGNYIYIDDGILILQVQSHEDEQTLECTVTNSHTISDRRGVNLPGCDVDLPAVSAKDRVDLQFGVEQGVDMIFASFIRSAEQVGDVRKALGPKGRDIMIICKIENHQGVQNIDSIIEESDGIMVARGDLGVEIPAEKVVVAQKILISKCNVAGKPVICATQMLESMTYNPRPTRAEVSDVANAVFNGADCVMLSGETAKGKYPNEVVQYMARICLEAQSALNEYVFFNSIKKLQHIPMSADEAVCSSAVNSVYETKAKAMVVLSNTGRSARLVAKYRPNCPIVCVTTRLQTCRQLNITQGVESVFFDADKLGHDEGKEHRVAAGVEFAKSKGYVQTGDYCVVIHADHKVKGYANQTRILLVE
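qHTS format; LmPK 0.1 nM; substrates PEP 0.5 mM and ADP 0.1 mM. One-hour room-temperature incubation, then coupled luciferase luminescence; 0.5 nM enzyme wells mark activation.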
NS1 function inh: qHTS Assay for Inhibitors of Influenza NS1 Protein Function; hit rate 0.4% among 270,000; Potency, µM (top dose mostly 46.1 µM); calls by dose curve; further: actives are rising curves; nearly all actives have a fitted effect of over 50% in size
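Growth recovery, yeast-based: influenza A NS1 expressed in S. cerevisiae causes slow growth, and suppressors are detected by OD600. The parent strain without NS1 is used as positive control.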
Shiga inhibitor: A qHTS for Small Molecule Inhibitors of Shiga Toxin. Vero cells, Shiga toxin protein synthesis inhibition reporter. inhibition, % at 38.7 µM. AID 2315, 2010. hit rate 9.2% among 290,000; in the data active means inhibition mostly above about 28%, no sharp cut-off; inactive means mostly below about 43%
Cycloheximide cs: Cycloheximide Counterscreen for Small Molecule Inhibitors of Shiga Toxin. cell reporter, cycloheximide protein synthesis inhibition counterscreen. max response, %. hit rate 12% among 300,000; in the data active means max response mostly above about 13%, no sharp cut-off; inactive means mostly below about 14%; further: read at 38.3 µM for the half of the compounds with a filed dose
FBPA Giardia inh: qHTS Assay for Inhibitors of Fructose-1,6-bisphosphate Aldolase from Giardia Lamblia | purified Giardia FBPA | Potency, µM (titrated, usually from 59.6 µM), actives largely listed as inhibitors | hit rate 0.71% among 290,000; further: nearly all actives have a fitted effect of over 55% in size
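40 nM FBPA preincubated 10 min at RT with compound (up to 57.5 uM final), then substrate plus GAPDH/TPI/NAD/arsenate coupling and diaphorase/resazurin added. Fluorescence read after 20 min at RT, 525/598 nm.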
A number is an active result; . = inactive; ? = inconclusive; / = no result shown; [ ] = remark or other dose. Sampled rows, rich in hits. Any-hit rate of the full collection: about 14%. Unless noted, the call rests on the fitted dose curve; in most records, active means well fitted curve in the direction sought with a large enough effect; inconclusive means small, poorly fitted or top-dose-only effect, or another doubt; inactive means no such curve, though single readings can be large; an effect the other way counts as inactive or inconclusive.

SMILES	LmPK inh	NS1 function inh	Shiga inhibitor	Cycloheximide cs	FBPA Giardia inh
Cc1ccc2nc(NC(=O)C3=NN(c4ccccc4)C(=O)CC3)sc2c1	.	.	.	.	.
CCOCCCNC(=O)c1cn(CC)c2ccc(S(=O)(=O)N3CCC(C)CC3)cc2c1=O	.	.	.	.	.
CCCSc1nnc(NC(=O)Nc2ccccc2OC)s1	.	.	96	34	.
Clc1cccc2c1CN(C1=NCCN1)C2	/	/	/	/	.
CC(C)Cc1ccc(S(=O)(=O)N2CCN(c3ccccn3)CC2)cc1	.	.	.	.	.
CCN1CCN(C(=O)c2ccccc2NS(=O)(=O)c2ccc(Cl)cc2)CC1	.	.	.	.	.
O=C(O)c1ccc(N2C(=O)/C(=C/C=C/c3ccccc3)SC2=S)cc1	.	.	.	.	.
CCOC(=O)C1(CCCc2ccccc2)CCN(Cc2cn(CC)nc2C)CC1	.	.	.	.	.
Oc1ccc(C=Nc2ccc3ncccc3c2)c(O)c1	.	?	106.0	55.8	?
O=C(Nc1cnn(Cc2ccccc2)c1)c1nc2ncccn2n1	.	.	46	38	.
C[C@@H](CCC(=O)O)C(=O)O	/	.	/	/	/
O=C(/C=C/c1ccc(Cl)cc1Cl)c1ccc[nH]1	.	.	74.6	33.7	.
CC(C)c1ccc(NC(=O)NCc2cccnc2)cc1	.	.	.	12	.
CC(=O)OC[C@H]1O[C@@H](O/N=C\[C@@H](C)[C@H](OCc2ccccc2)C(C)C)[C@H](OC(C)=O)[C@@H](OC(C)=O)[C@H]1OC(C)=O	/	/	/	/	.[12.9 µM]
COc1ccc(-n2c(C)cc(C(=O)NC3CCCCC3)c2C)cc1	.	.	94	58	.
CCC(C)[C@H](NC(=O)[C@H](Cc1ccccc1)n1c(=O)[nH]c2ccccc2c1=O)C(=O)N1CCC[C@@H]1C(=O)O (some centres not stated)	.	.	.	.	.
COc1ccc(C2C(C(=O)Nc3ccc(F)cc3)=C(C)Nc3nc(CCCO)nn32)cc1 (configuration not stated)	.	.	.	.	.
Cc1ccc(C(=O)NCC(=O)OCC(=O)c2ccc3c(c2)NC(=O)CO3)cc1	.	.	.	.	.
CCOCc1nnc(NC(=O)CS(=O)(=O)c2ccc(C)cc2)s1	.	.	.	.	.
COC(=O)CC1COc2ccccc2N1C(=O)/C=C/c1ccccc1 (configuration not stated)	.	.	.	.	.
CC(C)=CCc1c(O)ccc2c1OC(c1ccc(O)c(O)c1)CC2=O (configuration not stated)	.	.	.	14	.
CSc1ccccc1C(=O)C1CCCN(C(=O)c2csnn2)C1 (configuration not stated)	.	.	90	31	.
CCN1CCN(c2ccc(NC(=O)c3cccc(N4CCCC4=O)c3)cc2)CC1	.	.	.	25	.
NC(=O)NC(=O)CSc1nc2sc(-c3ccccc3)cc2c(=O)n1-c1ccccc1	.	/	.	11	.
CCN1C(=O)[C@@H]2[C@H]3C(=CC[C@H]2C1=O)C(=O)[C@H]1OC1[C@H]3O (some centres not stated)	/	/	/	/	.[12.9 µM]
SMILES	LmPK inh	NS1 function inh	Shiga inhibitor	Cycloheximide cs	FBPA Giardia inh
CC1CCCCN1S(=O)(=O)c1ccc2c(c1)CCN2C(=O)C1CC1 (configuration not stated)	.	.	.	.	/
Cc1ccc(/C=N/NC(=O)NC23CC4CC(CC(C4)C2)C3)o1	.	.	150	29	.
NC(=O)c1ccc2nc(NC(=O)c3ccc(N)cc3)sc2c1	.	/	33	20	.
COc1ccc(/C=C/c2nc(N)nc(-c3ccccc3O)n2)cc1OC	.	.	.	15	.
CCc1ccc(CCC(=O)Nc2ccc(C(C)=O)cc2)o1	.	.	.	.	.
O=C(N/N=C/c1ccc(-c2ccccc2C(=O)O)o1)c1cccs1	.	.	49	33	.
CC(=O)c1cccc(NC(=S)N2CCC(Cc3ccccc3)CC2)c1	.	.	.	.	.
Cn1ncc2c(N3CCOCC3)ncnc21	.	.	.	.	.
O=C(c1cc(-c2cccc(Cl)c2)on1)N1CCCC1	.	.	71.3	17.9	.
O=S(=O)(Nc1cccc2cccnc12)c1cccs1	/	/	.	20	/
CCOc1ccccc1C(=O)Nc1ccc2c(c1)C(=O)NC2=O	.	.	/	.	.
CCCn1cnc2c(SCc3ccc(Cl)cc3)nc(N)nc21	/	.	/	/	/
Nc1ccc(C#Cc2ccc3c(=O)c4ccccc4oc3c2)cc1	.	.	28	37	.
O=C(N/N=C\c1ccncc1)c1ccc(Cl)s1	.	.	.	.	/
S=C(NCCc1ccccn1)Nc1ccc(Cl)c(Cl)c1	.	.	41	.	.
